This passage reports outcome and AC50 results from PubChem BioAssay (EPA / NIEHS).

The AC50 is the concentration giving half of the maximal activity seen.

SMILES strings stand for the structures. Results filed as inconclusive are left out. The source made the active and inactive calls. How the source made its calls: active means hit-call score of the fitted dose curve at least 0.9, where 1 is the maximum; inconclusive means response in the unintended direction; inactive means score below 0.9.

The target in one test is rat Constitutive Nitric Oxide Synthase (CNOS), Nos1 (gene 24598) (UniProt P29476). Put plainly: NVS_ENZ_rCNOS: NovaScreen (NVS) Enzymatic Assay for rat Constitutive Nitric Oxide Synthase (CNOS) (AID 2283236). The protocol: NVS_ENZ_rCNOS is a biochemical, single-readout assay that uses extracted gene-proteins from Rat brain membranes in a tissue-based cell-free assay. Measurements were taken 1 hour after chemical dosing in a 96-well plate.NVS_ENZ_rCNOS is one of one assay component(s) measured or calculated from the NVS_ENZ_rCNOS assay. It is designed to make measurements of enzyme activity, a form of enzyme reporter, as detected with scintillation counting signals by Filter-based radiodetection technology.Data from the assay component NVS_ENZ_rCNOS was analyzed into 1 assay endpoint. This assay endpoint, NVS_ENZ_rCNOS, was analyzed in the positive analysis fitting direction relative to DMSO as the negative control and baseline of activity. Using a type of enzyme reporter, loss-of-signal activity can be used to understand changes in the enzymatic activity as they relate to the gene Nos1. Furthermore, this assay endpoint can be referred to as a primary readout, because this assay has produced multiple assay endpoints where this one serves a enzymatic activity function. To generalize the intended target to other relatable targets, this assay endpoint is annotated to the oxidoreductase intended target family, where the subfamily is nitric oxide synthase.
Sequence of rat Constitutive Nitric Oxide Synthase (CNOS), Nos1 (gene 24598) (P29476 whole entry, looked up): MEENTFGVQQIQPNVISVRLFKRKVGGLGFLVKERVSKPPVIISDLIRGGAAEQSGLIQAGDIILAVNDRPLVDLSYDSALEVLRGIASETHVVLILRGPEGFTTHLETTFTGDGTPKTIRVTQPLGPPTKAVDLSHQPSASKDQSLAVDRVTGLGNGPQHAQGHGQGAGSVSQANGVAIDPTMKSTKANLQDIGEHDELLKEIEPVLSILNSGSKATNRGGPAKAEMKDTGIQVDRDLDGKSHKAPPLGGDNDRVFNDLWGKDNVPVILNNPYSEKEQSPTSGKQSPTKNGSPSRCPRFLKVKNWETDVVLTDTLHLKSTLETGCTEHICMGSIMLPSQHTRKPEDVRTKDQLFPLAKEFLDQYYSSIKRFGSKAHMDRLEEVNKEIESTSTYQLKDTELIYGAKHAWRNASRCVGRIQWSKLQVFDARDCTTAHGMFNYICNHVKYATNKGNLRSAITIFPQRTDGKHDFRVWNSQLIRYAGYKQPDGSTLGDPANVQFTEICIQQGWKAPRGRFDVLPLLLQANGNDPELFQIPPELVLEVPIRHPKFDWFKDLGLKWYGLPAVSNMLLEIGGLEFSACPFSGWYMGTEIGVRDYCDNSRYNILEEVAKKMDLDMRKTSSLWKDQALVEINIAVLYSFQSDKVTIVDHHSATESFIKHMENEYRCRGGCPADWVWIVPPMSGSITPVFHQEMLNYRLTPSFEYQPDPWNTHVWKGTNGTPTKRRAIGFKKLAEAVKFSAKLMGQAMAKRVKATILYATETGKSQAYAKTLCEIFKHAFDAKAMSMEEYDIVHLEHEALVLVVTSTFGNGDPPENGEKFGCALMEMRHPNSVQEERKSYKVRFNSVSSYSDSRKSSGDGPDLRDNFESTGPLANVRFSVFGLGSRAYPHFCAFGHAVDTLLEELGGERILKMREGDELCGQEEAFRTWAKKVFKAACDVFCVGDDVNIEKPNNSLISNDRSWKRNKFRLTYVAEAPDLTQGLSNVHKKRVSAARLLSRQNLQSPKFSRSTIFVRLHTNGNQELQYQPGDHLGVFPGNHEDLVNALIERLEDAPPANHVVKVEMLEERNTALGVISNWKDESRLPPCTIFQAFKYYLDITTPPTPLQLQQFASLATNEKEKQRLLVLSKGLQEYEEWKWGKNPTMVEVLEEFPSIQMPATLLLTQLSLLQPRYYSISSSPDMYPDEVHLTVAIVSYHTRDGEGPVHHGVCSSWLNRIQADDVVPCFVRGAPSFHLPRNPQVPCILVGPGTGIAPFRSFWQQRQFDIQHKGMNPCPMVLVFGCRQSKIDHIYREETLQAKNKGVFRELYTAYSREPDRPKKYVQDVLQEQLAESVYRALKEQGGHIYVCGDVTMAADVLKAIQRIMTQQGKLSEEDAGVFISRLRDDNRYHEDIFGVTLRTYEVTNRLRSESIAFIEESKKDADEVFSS
Binding assays used specific radioligands (tritiated, iodinated) with non-radioactive competitive displacement ligands in agonist or antagonist protocols (as indicated) and various reference compounds and inhibitors to titrate specific binding to receptors and transporters. Most enzyme assays (CYPs, kinases, phosphatases, proteases, HDACs) used recombinant protein and specific substrates (fluorescence mostly, some colorimetric and radioactive) and inhibitors, followed by a biochemical separation of substrate and product. All assays for the biochemical HTS were initially run in duplicate at a single concentration (10 uM for CYP450 assays and 25 uM for all others). Assay-chemical combinations meeting a pre-defined threshold (e.g., 30% inhibition and other criteria defined below) were then run in singleton concentration-response format with maximum concentration of 20 uM for CYPs and 50 uM for all others. Each assay was run with positive and negative controls, and concurrent controls on every plate. The follow-up (secondary) screen tested active chemical-pairs in concentration series, as well as a few additional assays not tested in the primary screen, some selected negative inactives, and several cases re-run in the concentration series for confirmatory purposes.
In the case of `COP(=O)(NC(C)=O)SC` (stereo unspecified), the molecule was classed as inactive.

On to `Nc1c(Cl)cc([N+](=O)[O-])cc1Cl`, for which the outcome was inactive.

As to `CN(C)[C@@H]1C(=O)C(C(N)=O)=C(O)[C@@]2(O)C(=O)C3=C(O)c4c(O)cccc4[C@@](C)(O)[C@H]3[C@H](O)[C@@H]12`, the AC50 was 5.33 µM (active).

For the molecule `CCCCSP(=O)(SCCCC)SCCCC`, the AC50 is 6.6 µM (active).

In the case of `CCCCN(CC)c1c([N+](=O)[O-])cc(C(F)(F)F)cc1[N+](=O)[O-]`, the outcome was inactive.

As to `CC(C)[C@H](C(=O)O[C@H](C#N)c1cccc(Oc2ccccc2)c1)c1ccc(Cl)cc1`, the molecule was called inactive.

For another test, the system named is rat Monoamine Oxidase, MAO-A, Peripheral (MAOAP), gene 29253. Put plainly: NVS_ENZ_rMAOAP: NovaScreen (NVS) Enzymatic Assay for rat Monoamine Oxidase, MAO-A, Peripheral (MAOAP) (AID 2283237). Summed up:
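Scintillation counting tracked MAO-A activity in a cell-free rat liver mitochondrial membrane prep, read 1.17 hours after compound addition. Single-point duplicate testing at 25 uM preceded concentration-response follow-up; activity was fitted relative to DMSO.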
As to `CN(C)C(=O)Nc1cccc(C(F)(F)F)c1`, the AC50 was 25 µM (active).

In the case of `CC[C@H](C)[C@H]1O[C@]2(C=C[C@@H]1C)C[C@@H]1C[C@@H](C/C=C(\C)[C@@H](O[C@H]3C[C@H](OC)[C@@H](O[C@H]4C[C@H](OC)[C@@H](NC)[C@H](C)O4)[C@H](C)O3)[C@@H](C)/C=C/C=C3\CO[C@@H]4[C@H](O)C(C)=C[C@@H](C(=O)O1)[C@]34O)O2`, the molecule was classed as inactive.

Regarding `CCC(=O)Nc1ccc(Cl)c(Cl)c1`, the AC50 is 6.9 µM (active).

In the case of `Nc1c(Cl)cc([N+](=O)[O-])cc1Cl`, the AC50 is 18 µM (active).

Regarding `C[Si](Cn1cncn1)(c1ccc(F)cc1)c1ccc(F)cc1`, the AC50 is 25 µM (active).
